HCMV inh = blocks human cytomegalovirus replication; HFF cells, HCMV-luciferase reporter, 72 h; active compounds read low; activity change, negative = inhibition, % at 57.5 µM; 410,000 tested, 4.5% active; AID 1259415; in the data active means activity change below about -60%; inconclusive means no clear call, values can overlap the other calls; inactive means above about -39%
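Compounds were evaluated in HFFs infected with an HCMV luciferase reporter virus (MOI 1 PFU/cell). Luciferase in lysates collected 72 h post infection served as the replication measure.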
Vaccinia Venus = inhibitors of vaccinia virus (Venus reporter); 330,000 tested, 0.46% active; Vaccinia virus Venus reporter expression, fluorescence; Potency, µM (highest dose often 36.5 µM), for the others: top-dose activity change, negative = inhibition, hits mostly inhibitors; calls by dose curve; tested in A549 cells; further: potency means the concentration at half of the fitted maximal effect; nearly all actives have a fitted effect of over 30% in size
LASV entry inh = Lassa virus entry inhibition | Lassa virus pseudotype entry inhibition, cell reporter | Potency, µM (series often up to 37.9 µM), for inactives: at the highest dose activity change, negative = inhibition, hits mostly inhibitors | 300,000 tested, 1.2% active | AID 540256; calls by dose curve; tested in HEK293 cells; further: potency means the concentration at half of the fitted maximal effect; nearly all actives have a fitted effect of over 50% in size
FMDV antiviral = blocks foot and mouth disease virus; Potency, µM (doses to about 57.9 µM), without a hit: at the highest dose activity change, negative = inhibition, hits mostly inhibitors; AID 1159524; FMDV antiviral cell-based qHTS; 410,000 tested, 1.2% active; calls by dose curve; tested in HEK293T cells; further: read-out not given here; potency means the concentration at half of the fitted maximal effect; nearly all actives have a fitted effect of over 45% in size
Vaccinia mCherry = inhibitors of vaccinia virus infection (mCherry reporter signal). 310,000 tested, 0.63% active. Vaccinia virus mCherry reporter infection, fluorescence. Potency, µM (titrated, usually from 36.5 µM), without a hit: top-dose activity change, negative = inhibition, hits mostly inhibitors. AID 720579; calls by dose curve; tested in A549 cells; further: potency means the concentration at half of the fitted maximal effect; nearly all actives have a fitted effect of over 35% in size
MARV entry inh = inhibitors of Marburg virus binding or cell entry | 300,000 tested, 1.8% active | Marburg virus pseudotyped entry inhibition, cell reporter | Potency, µM (titrated, usually from 37.8 µM), for inactives: top-dose activity change, negative = inhibition, usual class: inhibitors; calls by dose curve; tested in HEK293 cells; further: potency means the concentration at half of the fitted maximal effect
An asterisk follows results filed as active; ! = not active in a repeat; [ ] = another dose, or the depositor's remark. Sampled rows, rich in hits. Any-hit rate of the full collection: about 6.5%. On the % scale 0 is the no-effect control and ±100 the full control effect.

Cc1ccccc1CNC(=O)c1ccc(CS(=O)Cc2ccc(Cl)cc2)o1 (stereo not given) was read as HCMV inh 13, Vaccinia Venus -9%, LASV entry inh -1%[46.1 µM], FMDV antiviral -7% and Vaccinia mCherry -12%.
CCOC(=O)c1c(NC(=O)CSc2nnc(Cc3ccccc3)o2)sc(C(C)=O)c1C was read as HCMV inh 14, LASV entry inh -28%, FMDV antiviral inconclusive and MARV entry inh -22%.
CCC[C@H]1[C@@H](NS(=O)(=O)c2ccc(Br)cc2)CC[C@@]23CCCN2C(=O)CCC[C@@H]13 was read as HCMV inh 29.
`CC(=O)Nc1ccc(S(=O)(=O)N2CCC(n3c(C)nc4cccnc43)CC2)cc1` gave HCMV inh -29, Vaccinia Venus -1%, LASV entry inh 6%[46.1 µM], FMDV antiviral -22% and Vaccinia mCherry -13%.
Screening CCN1CCN(C(=O)c2ccc3c(c2)c(C)c(C)n3Cc2ccccc2)CC1 returned HCMV inh -17, Vaccinia Venus -23%, LASV entry inh -11%, FMDV antiviral 1%, Vaccinia mCherry -2% and MARV entry inh 1%.
`c1csc(CCNc2ncnc3sc4c(c23)CCC4)c1` gave HCMV inh -89*, Vaccinia Venus inconclusive, FMDV antiviral 13µM* and Vaccinia mCherry -25%.
`O=C(Nc1ccc(Oc2cccnc2)cc1)c1ccccc1F` gave HCMV inh -86*, LASV entry inh 24%, FMDV antiviral 41% and MARV entry inh inconclusive.
For S=C(NCC1(c2ccccc2)CCCC1)Nc1ccccc1 the results were HCMV inh -97* and FMDV antiviral 0%.
`Oc1ccc(Br)cc1CNc1cccc2cccnc12` gave HCMV inh -62*, Vaccinia Venus -16%, LASV entry inh inconclusive, FMDV antiviral -4%, Vaccinia mCherry inconclusive and MARV entry inh inconclusive.
`O=c1cc(Cl)c(-c2ccccc2)nn1Cc1ccc(Cl)cc1` gave HCMV inh -64*, Vaccinia Venus -19%, LASV entry inh -24%, FMDV antiviral -14%, Vaccinia mCherry inconclusive and MARV entry inh -1%.
CCOC(=O)c1c(-c2ccccc2)oc2ccc(O)c(CN3CCCC3)c12 was read as HCMV inh -62*, LASV entry inh inconclusive, FMDV antiviral -22% and MARV entry inh 23µM*.
Screening COc1ccc(CN([C@H](CO)CC(C)C)S(=O)(=O)N(Cc2ccccc2)[C@H](CO)CC(C)C)cc1 returned HCMV inh -89*, Vaccinia Venus 13µM*, FMDV antiviral inconclusive and Vaccinia mCherry inconclusive.
Cc1cnc(CNc2nc(-c3ccc(C(=O)N(C)C)cc3)nc3ccccc23)cn1 was read as Vaccinia Venus 2%, FMDV antiviral 76% and Vaccinia mCherry -1%.
C=C1C=C(C)n2ncc(C(=O)Nc3cccc4cnccc34)c2N1 was read as Vaccinia Venus -10% and Vaccinia mCherry -3%.
O=C(CCN1C(=O)/C(=C/c2ccccc2Cl)SC1=S)NCCc1ccc(O)cc1 was read as HCMV inh -101* and FMDV antiviral -5%.
Screening O=C(c1ccco1)N1CCC2(CC1)CN(c1ccccc1)C2 returned FMDV antiviral -27%.
For O=C(NN=Cc1ccco1)C(=O)Nc1cccc(C(F)(F)F)c1 the results were HCMV inh -6.
Screening CCCCCCCCSc1nnc(/N=C/N(C)C)s1 returned HCMV inh 6, Vaccinia Venus -16%[7.34 µM], LASV entry inh -6%, FMDV antiviral -8%, Vaccinia mCherry -24%[7.34 µM] and MARV entry inh -12%[46.1 µM].
Cc1nc(C(=O)N2CCCC(N3CCN(c4ccc(F)cc4)CC3)C2)cs1 (stereo not given) was read as HCMV inh -19, Vaccinia Venus -3%, FMDV antiviral -23% and Vaccinia mCherry inconclusive.
Screening Cc1cc(N2CCN(C)CC2)nc2ccc(NC(=O)c3ccc4c(c3)OCO4)cc12 returned HCMV inh -22, Vaccinia Venus inconclusive, LASV entry inh 16µM*, FMDV antiviral 21%, Vaccinia mCherry inconclusive and MARV entry inh 4.1µM*.
O=C(NC(=S)Nc1ccc(CN2CCOCC2)cc1)c1ccc2c(c1)OCCO2 was read as HCMV inh 12, Vaccinia Venus inconclusive, LASV entry inh -24%, FMDV antiviral inconclusive, Vaccinia mCherry inconclusive and MARV entry inh 10µM*.
C[C@@H]1CCCCO[C@H](CN(C)C(=O)CCC(F)(F)F)[C@H](C)CN([C@@H](C)CO)C(=O)c2cc(NS(=O)(=O)c3ccc(Cl)cc3)ccc2O1 was read as HCMV inh 13.
For CN1CCN(c2ncc3nc(-c4ccccc4)c(=O)n(C)c3n2)CC1 the results were FMDV antiviral 10%.
O=C(Cn1c(=O)n(Cc2ccc3c(c2)OCO3)c(=O)c2ccccc21)Nc1cccc(Cl)c1 was read as HCMV inh -1, Vaccinia Venus -13%, LASV entry inh 3%[46.1 µM], FMDV antiviral -6%, Vaccinia mCherry -25% and MARV entry inh 6%[46.1 µM].
For CN(Cc1ccccc1)C(=O)c1[nH]cnc1C(=O)NCc1ccccc1 the results were HCMV inh -61*, Vaccinia Venus -12%, FMDV antiviral -4% and Vaccinia mCherry -13%.
`CCc1ccccc1Nc1cc(C(=O)NCCCN(C)C2CCCCC2)c2ccccc2n1` gave HCMV inh -32, Vaccinia Venus -3%, LASV entry inh inconclusive, FMDV antiviral 5%, Vaccinia mCherry -1% and MARV entry inh inconclusive.
`O=C1c2cccc3c(N4CCCCC4)ccc(c23)C(=O)N1CCO` gave HCMV inh 17, Vaccinia Venus 10%, LASV entry inh inconclusive, FMDV antiviral 6%, Vaccinia mCherry -2% and MARV entry inh inconclusive.
Screening [O-][n+]1cccc2c(Br)cc(Br)c(O)c21 returned HCMV inh -84*, Vaccinia Venus -9%, LASV entry inh 12%[46.1 µM], FMDV antiviral -19%, Vaccinia mCherry inactive and MARV entry inh 11%[46.1 µM].
For Cn1ncc(S(=O)(=O)Cc2ccccc2)c(Br)c1=O the results were LASV entry inh 9.2µM* and MARV entry inh -18%.
